Test results: the supplement of paper PMC11732987, “Enantioselective OTUD7B fragment discovery through chemoproteomics screening and high-throughput optimisation” (Communications Chemistry, 2025)

Assays:
Experiment in all cases: log2 ratio of Biotin-Ahx-Ub-VS probe labelling (fragment/DMSO); higher = less target engagement (more negative = stronger competition), active = hit call of the paper (q ≤ 0.05, log2 ratio ≤ -1)
Conditions in all cases: compound concentration: 200 uM; treatment time: 3 h
USP34 = USP34 (UniProt Q70CQ2)
Chain of USP34 (Q70CQ2 whole entry, the tested form may be a part): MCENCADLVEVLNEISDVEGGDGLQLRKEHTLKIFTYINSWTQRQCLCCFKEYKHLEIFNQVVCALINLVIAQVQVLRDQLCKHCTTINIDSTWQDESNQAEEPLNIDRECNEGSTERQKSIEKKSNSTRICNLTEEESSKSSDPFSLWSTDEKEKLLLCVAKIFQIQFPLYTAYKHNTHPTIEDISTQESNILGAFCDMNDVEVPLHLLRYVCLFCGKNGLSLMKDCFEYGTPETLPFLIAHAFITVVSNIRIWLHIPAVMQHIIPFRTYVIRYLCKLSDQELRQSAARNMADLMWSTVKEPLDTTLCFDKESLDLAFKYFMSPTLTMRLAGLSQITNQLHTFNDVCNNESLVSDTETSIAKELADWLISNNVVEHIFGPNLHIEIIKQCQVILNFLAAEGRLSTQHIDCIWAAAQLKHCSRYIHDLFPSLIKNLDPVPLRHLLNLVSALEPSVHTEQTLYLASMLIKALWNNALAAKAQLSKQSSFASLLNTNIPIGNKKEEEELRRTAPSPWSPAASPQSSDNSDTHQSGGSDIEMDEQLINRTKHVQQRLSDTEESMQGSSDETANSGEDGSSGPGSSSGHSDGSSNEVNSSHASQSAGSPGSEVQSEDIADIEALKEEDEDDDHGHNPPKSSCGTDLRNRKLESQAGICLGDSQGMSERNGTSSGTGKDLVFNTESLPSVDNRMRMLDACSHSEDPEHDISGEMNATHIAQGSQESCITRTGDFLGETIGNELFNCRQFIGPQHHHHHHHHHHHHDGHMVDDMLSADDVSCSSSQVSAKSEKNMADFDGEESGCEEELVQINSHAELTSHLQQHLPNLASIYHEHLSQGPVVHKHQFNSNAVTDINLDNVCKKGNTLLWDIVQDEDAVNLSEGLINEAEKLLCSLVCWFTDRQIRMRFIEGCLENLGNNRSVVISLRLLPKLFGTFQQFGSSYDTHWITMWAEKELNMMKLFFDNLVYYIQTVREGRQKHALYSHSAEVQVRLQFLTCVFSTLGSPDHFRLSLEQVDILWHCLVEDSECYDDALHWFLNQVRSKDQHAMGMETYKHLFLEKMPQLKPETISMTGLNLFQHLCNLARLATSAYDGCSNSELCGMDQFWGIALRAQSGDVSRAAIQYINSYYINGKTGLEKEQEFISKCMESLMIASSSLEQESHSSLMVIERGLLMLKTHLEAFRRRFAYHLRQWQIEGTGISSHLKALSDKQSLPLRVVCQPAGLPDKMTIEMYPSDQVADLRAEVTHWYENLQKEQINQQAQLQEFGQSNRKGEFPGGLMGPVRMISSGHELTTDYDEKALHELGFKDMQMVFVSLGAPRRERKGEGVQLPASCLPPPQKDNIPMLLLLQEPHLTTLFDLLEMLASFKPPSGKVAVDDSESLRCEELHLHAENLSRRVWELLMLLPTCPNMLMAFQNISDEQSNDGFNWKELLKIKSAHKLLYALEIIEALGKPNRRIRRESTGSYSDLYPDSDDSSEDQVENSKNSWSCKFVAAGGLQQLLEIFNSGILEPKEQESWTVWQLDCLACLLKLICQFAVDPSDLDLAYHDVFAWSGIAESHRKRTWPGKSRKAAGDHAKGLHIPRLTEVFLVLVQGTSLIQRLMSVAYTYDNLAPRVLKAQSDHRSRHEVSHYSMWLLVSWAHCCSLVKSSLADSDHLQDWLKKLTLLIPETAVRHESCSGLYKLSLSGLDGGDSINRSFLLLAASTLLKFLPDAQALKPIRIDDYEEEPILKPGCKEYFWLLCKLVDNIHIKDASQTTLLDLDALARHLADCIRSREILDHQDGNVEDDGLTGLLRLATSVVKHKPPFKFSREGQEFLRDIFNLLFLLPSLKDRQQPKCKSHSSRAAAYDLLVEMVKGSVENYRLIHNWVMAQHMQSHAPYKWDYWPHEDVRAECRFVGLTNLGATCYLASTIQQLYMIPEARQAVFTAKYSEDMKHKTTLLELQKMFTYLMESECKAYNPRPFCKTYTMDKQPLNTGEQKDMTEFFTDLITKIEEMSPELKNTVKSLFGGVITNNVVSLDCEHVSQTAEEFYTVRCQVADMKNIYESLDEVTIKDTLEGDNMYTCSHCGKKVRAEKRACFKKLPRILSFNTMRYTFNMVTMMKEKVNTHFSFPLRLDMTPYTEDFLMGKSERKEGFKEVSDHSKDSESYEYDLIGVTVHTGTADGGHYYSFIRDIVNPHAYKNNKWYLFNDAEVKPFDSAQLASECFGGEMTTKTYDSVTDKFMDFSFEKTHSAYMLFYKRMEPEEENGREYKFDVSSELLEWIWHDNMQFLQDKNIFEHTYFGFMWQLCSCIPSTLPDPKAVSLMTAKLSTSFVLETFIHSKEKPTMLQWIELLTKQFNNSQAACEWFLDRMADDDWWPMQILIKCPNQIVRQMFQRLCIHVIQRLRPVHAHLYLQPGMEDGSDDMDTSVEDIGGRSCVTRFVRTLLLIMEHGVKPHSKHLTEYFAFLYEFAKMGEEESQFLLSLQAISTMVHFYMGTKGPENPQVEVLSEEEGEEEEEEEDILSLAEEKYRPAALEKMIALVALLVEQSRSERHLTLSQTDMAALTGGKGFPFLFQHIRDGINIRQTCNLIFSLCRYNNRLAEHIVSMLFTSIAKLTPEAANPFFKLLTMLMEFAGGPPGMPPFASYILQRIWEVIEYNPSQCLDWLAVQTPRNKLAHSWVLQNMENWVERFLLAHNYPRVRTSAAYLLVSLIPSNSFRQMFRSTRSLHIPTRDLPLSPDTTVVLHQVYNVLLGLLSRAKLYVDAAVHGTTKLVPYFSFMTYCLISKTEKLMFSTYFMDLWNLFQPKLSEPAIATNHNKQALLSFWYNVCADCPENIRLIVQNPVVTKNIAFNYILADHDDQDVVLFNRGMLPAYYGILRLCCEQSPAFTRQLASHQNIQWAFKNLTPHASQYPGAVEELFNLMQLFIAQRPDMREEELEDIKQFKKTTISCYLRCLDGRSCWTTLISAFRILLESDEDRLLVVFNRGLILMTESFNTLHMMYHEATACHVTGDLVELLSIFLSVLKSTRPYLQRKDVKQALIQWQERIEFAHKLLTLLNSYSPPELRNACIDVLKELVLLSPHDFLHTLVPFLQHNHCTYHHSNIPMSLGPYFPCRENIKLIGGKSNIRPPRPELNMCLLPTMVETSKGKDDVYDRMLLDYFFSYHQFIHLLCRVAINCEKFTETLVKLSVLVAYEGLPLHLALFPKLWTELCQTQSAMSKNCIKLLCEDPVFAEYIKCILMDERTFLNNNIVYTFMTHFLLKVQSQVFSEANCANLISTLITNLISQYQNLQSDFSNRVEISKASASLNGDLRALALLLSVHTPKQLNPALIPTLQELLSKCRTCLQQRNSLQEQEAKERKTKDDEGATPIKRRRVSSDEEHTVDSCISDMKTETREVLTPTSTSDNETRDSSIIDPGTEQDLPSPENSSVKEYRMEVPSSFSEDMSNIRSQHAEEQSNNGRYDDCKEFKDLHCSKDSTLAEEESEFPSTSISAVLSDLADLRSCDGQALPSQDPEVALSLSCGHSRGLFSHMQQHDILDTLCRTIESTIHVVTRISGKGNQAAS
In short: (§1)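 HEK293T lysate (495 µg per sample, in Tris/CHAPS/IGEPAL buffer with protease inhibitors) was exposed in triplicate for 3 h to fragment at 200 µM or to vehicle, then to Biotin-Ahx-Ub-VS at 0.5 µM final for 1 h. Labelled DUBs were enriched on NeutrAvidin, digested with LysC and trypsin, and analysed by diaPASEF LC-MS/MS. Spectronaut label-free quantities were normalised to the global median, and values are average log2 ratios of fragment over vehicle from an unpaired t-test. Only proteins with ≥2 unique peptides were used.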

USP36 = molecular target: T1, USP36 (UniProt Q9P275)
T1 sequence (whole entry): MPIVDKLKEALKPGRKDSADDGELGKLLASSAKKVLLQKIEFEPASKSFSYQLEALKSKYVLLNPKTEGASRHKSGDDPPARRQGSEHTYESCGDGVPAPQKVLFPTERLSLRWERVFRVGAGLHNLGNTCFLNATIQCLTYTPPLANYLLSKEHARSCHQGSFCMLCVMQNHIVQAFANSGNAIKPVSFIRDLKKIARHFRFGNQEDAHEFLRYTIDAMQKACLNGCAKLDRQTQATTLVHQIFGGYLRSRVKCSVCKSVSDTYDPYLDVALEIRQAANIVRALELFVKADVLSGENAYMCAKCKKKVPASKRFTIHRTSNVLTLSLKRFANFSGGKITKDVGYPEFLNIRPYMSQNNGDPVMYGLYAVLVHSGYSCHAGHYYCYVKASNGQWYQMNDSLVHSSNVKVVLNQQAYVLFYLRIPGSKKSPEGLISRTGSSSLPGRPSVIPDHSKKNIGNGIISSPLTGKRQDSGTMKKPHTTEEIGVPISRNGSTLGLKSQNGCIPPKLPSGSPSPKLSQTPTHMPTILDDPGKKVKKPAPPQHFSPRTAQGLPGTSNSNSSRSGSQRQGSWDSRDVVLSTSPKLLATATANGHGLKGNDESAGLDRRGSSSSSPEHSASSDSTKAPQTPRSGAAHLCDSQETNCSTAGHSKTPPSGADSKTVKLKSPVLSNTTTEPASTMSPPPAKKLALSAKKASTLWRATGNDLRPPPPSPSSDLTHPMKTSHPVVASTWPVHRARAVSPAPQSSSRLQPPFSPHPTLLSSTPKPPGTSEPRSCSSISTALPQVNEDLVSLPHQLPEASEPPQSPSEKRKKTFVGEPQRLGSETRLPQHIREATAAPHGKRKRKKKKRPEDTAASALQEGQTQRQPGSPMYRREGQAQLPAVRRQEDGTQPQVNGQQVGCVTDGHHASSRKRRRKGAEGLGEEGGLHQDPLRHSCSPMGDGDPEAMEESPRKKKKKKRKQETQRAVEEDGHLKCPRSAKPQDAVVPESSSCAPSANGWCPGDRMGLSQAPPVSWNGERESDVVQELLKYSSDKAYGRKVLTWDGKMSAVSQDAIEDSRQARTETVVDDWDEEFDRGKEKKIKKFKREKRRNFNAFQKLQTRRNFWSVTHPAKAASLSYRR
In short: as §1

USP38 = molecular target: T2, USP38 (UniProt Q8NB14)
T2 sequence (whole entry): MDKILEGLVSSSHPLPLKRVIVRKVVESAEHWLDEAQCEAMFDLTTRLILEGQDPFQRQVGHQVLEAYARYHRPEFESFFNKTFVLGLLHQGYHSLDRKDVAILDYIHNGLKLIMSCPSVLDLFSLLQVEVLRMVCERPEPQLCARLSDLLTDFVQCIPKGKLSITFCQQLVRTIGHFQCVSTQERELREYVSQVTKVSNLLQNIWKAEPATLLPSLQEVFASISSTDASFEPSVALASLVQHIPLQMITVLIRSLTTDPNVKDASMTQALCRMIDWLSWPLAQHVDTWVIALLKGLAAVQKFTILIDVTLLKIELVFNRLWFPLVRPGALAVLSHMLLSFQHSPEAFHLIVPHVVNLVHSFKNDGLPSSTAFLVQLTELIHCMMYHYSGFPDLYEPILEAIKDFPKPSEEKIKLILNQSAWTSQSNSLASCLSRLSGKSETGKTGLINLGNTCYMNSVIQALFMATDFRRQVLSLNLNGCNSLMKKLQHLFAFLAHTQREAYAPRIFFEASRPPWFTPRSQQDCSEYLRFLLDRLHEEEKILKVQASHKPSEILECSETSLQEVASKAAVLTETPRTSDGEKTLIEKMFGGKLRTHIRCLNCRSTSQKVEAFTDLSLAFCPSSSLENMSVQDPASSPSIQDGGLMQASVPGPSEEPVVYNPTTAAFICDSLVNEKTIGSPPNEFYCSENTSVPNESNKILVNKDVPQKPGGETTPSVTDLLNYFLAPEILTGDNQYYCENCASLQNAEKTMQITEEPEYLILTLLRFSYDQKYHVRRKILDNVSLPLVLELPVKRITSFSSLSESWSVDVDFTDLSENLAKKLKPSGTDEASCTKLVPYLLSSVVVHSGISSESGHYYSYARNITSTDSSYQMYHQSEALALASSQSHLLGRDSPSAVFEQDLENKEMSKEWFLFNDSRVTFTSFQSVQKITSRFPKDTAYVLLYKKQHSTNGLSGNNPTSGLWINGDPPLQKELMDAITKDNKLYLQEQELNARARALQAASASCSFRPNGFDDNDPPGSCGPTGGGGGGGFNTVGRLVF
In short: as §1

USP39 = molecular target: T3, USP39 (UniProt Q53GS9)
T3 sequence (whole entry): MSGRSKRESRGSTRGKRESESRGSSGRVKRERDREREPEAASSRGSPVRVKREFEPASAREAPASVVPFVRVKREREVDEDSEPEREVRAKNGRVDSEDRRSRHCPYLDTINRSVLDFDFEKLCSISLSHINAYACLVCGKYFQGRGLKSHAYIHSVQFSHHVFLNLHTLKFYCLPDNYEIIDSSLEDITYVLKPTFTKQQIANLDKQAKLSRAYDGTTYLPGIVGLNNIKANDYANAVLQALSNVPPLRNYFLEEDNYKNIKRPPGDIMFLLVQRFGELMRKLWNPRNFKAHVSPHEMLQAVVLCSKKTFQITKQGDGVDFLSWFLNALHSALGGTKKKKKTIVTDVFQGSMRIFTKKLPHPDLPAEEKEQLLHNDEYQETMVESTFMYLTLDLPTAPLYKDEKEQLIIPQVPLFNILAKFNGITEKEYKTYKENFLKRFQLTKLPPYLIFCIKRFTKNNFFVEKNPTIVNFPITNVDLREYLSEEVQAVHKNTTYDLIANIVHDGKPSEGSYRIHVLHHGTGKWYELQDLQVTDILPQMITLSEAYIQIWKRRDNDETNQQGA
In short: as §1

USP4 = molecular target: T4, USP4 (UniProt Q13107)
T4 sequence (whole entry): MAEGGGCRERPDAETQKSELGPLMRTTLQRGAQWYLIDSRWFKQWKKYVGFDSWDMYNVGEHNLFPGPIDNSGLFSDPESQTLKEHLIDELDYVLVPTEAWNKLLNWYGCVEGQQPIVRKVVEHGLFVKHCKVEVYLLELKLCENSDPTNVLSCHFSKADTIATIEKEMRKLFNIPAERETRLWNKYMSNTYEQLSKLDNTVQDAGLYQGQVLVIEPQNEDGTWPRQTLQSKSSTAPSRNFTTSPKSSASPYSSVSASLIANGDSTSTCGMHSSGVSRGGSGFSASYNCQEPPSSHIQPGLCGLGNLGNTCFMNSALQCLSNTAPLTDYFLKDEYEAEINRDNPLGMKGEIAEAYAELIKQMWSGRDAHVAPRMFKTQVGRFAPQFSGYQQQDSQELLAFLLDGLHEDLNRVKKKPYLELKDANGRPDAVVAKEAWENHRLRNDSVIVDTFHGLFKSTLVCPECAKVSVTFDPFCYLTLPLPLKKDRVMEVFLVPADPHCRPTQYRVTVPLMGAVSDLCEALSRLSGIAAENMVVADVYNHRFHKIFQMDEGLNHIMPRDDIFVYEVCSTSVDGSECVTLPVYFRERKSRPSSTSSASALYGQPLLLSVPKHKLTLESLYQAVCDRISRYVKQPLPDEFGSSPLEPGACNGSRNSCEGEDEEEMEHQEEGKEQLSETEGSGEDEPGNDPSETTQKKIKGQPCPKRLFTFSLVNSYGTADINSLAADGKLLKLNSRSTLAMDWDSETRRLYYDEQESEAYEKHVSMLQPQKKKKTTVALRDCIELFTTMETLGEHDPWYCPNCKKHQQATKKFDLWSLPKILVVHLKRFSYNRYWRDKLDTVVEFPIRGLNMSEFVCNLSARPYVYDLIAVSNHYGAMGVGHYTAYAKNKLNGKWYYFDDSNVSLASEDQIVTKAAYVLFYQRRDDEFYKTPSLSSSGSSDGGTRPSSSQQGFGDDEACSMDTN
In short: as §1

Measured: log2 ratio of Biotin-Ahx-Ub-VS probe labelling

CNC(=O)Cn1cc(NC(=O)CCl)cn1
inactive: USP34 -0.0314 | USP36 -0.0542 | USP38 -0.0407 | USP39 0.234 | USP4 -0.0895
